This is part of a sample that, as a whole, favours compounds with a hit. Of some 83,000 tested, about 20% had one in any assay.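 Values shown are percent growth following 48 h exposure of cells in 96-well plates to a single concentration of compound; below 10 was considered active.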 Activity calls are given as the source filed them.
Assays:
Experiment in all cases: NCI-60 one-dose screen, 48 h (100 = growth as untreated, 0 = no growth, -100 = all killed)
Conditions in all cases: 10 µM unless noted
SR leukemia = test system: SR leukemia
RPMI-8226 leukemia = test system: RPMI-8226 leukemia
OVCAR-8 ovarian = test system: OVCAR-8 ovarian
OVCAR-5 ovarian = test system: OVCAR-5 ovarian
OVCAR-4 ovarian = test system: OVCAR-4 ovarian
SK-OV-3 ovarian = test system: SK-OV-3 ovarian
IGROV1 ovarian = test system: IGROV1 ovarian
OVCAR-3 ovarian = test system: OVCAR-3 ovarian
HS 578T breast = test system: HS 578T breast
NCI/ADR-RES ovarian = test system: NCI/ADR-RES ovarian

Measured: growth

O=C1/C=C/[C@@H](O)[C@@H]2C[C@@H](O)C[C@H]2/C=C/CCC[C@H](CCO)O1
active: SR leukemia 9.21% | OVCAR-3 ovarian -46.9%
inactive: RPMI-8226 leukemia 14.7% | OVCAR-8 ovarian 11% | OVCAR-5 ovarian 16.1% | OVCAR-4 ovarian 27.8% | SK-OV-3 ovarian 30.8% | IGROV1 ovarian 17.9% | HS 578T breast 29.4%

COc1ccc2cc(-c3ccnc4c(N=Nc5ccc(Cl)cc5)c(N)nn34)ccc2c1
inactive: SR leukemia 95.2% | RPMI-8226 leukemia 94.9% | OVCAR-8 ovarian 93.9% | OVCAR-5 ovarian 99.7% | OVCAR-4 ovarian 116% | SK-OV-3 ovarian 93.7% | IGROV1 ovarian 102% | OVCAR-3 ovarian 105% | HS 578T breast 92.9%

Cc1cccc2c1C[C@@]1(C2=O)C(c2ccc(C(C)(C)C)cc2)=NOS1=O (some centres undefined)
inactive: SR leukemia 71% | RPMI-8226 leukemia 69.4% | OVCAR-8 ovarian 89.2% | OVCAR-5 ovarian 112% | OVCAR-4 ovarian 86.3% | SK-OV-3 ovarian 98.4% | IGROV1 ovarian 64.5% | OVCAR-3 ovarian 92.1% | HS 578T breast 87.2%

CN(C)c1ccc(/C=C(\C#N)c2cc3ccccc3[nH]2)cc1
inactive: SR leukemia 20% | OVCAR-8 ovarian 26% | OVCAR-5 ovarian 44.9% | OVCAR-4 ovarian 55.7% | SK-OV-3 ovarian 26.5% | IGROV1 ovarian 50%
active: RPMI-8226 leukemia 6.48% | OVCAR-3 ovarian 8.37% | HS 578T breast 1.2%

COC(=O)/C=C1/SC(=Nc2ccc([N+](=O)[O-])cc2)N(CCc2c[nH]c3ccc(O)cc23)C1=O
inactive: OVCAR-8 ovarian 38.4% | OVCAR-5 ovarian 86.4% | OVCAR-4 ovarian 45.1% | SK-OV-3 ovarian 61.3% | IGROV1 ovarian 42.6% | OVCAR-3 ovarian 50.9% | HS 578T breast 47.5% | NCI/ADR-RES ovarian 43.9%
active: SR leukemia -22.5% | RPMI-8226 leukemia 8.49%

CCN1C(=O)N(CC)C2C1NN=c1s/c(=C\c3ccc[nH]3)c(=O)n12 (centres undefined)
inactive: SR leukemia 16.3% | RPMI-8226 leukemia 15.5% | OVCAR-8 ovarian 11.2% | OVCAR-5 ovarian 22.2% | OVCAR-4 ovarian 50.6% | SK-OV-3 ovarian 27.1% | IGROV1 ovarian 28.8%
active: OVCAR-3 ovarian -25.3% | HS 578T breast 7.95%

COc1ccc(C(=O)/C=C/c2ccc(N3CCCCC3)cc2)cc1OC
inactive: SR leukemia 73.3% | RPMI-8226 leukemia 72.9% | OVCAR-8 ovarian 92.8% | OVCAR-5 ovarian 99.8% | OVCAR-4 ovarian 65.3% | SK-OV-3 ovarian 107% | IGROV1 ovarian 95.4% | OVCAR-3 ovarian 104% | HS 578T breast 103% | NCI/ADR-RES ovarian 92.8%

C=C(C)[C@@H]1CCC[C@]2(C(=O)N3CCN(C)CC3)CC[C@]3(C)[C@@H](CC[C@@H]4[C@@]5(C)CC/C(=N\NC(=O)c6ccncc6)C(C)(C)[C@@H]5CC[C@]43C)[C@@H]12
inactive: RPMI-8226 leukemia 78.2% | OVCAR-8 ovarian 96.7% | OVCAR-5 ovarian 80.1% | OVCAR-4 ovarian 91.5% | SK-OV-3 ovarian 109% | IGROV1 ovarian 82.7% | OVCAR-3 ovarian 95.5% | HS 578T breast 103%
active: SR leukemia 7.99%

CC1(C)[C@@H](O[C@@H]2OC[C@@H](O[C@@H]3O[C@H](CO)[C@@H](O)[C@H](O)[C@H]3O[C@@H]3OC[C@@H](O)[C@H](O)[C@H]3O)[C@H](O)[C@H]2O[C@@H]2O[C@H](CO)[C@@H](O)[C@H](O)[C@H]2O)CC[C@]2(C)[C@H]3CC[C@]45OC[C@@]6(CC[C@](C)(C=O)C[C@H]64)[C@H](O)C[C@@]5(C)[C@]3(C)CC[C@@H]12
active: SR leukemia -37% | RPMI-8226 leukemia -44% | OVCAR-8 ovarian -48.9% | OVCAR-5 ovarian -76.8% | OVCAR-4 ovarian -67.1% | SK-OV-3 ovarian -98.4% | IGROV1 ovarian -71.7% | OVCAR-3 ovarian -72.6% | HS 578T breast -31.2%

CCc1ccc(CCC(=O)Nc2ncc(Cc3cc(Cl)ccc3Cl)s2)o1
inactive: SR leukemia 15.3% | RPMI-8226 leukemia 12.3% | OVCAR-8 ovarian 19.2% | OVCAR-5 ovarian 24.5% | OVCAR-4 ovarian 50.3% | SK-OV-3 ovarian 34% | IGROV1 ovarian 23.5%
active: OVCAR-3 ovarian -2.36% | HS 578T breast 7.65%

O=C(Cc1ccc(NC(=O)c2cccc(Cl)c2)cc1)NCc1ccccc1
inactive: SR leukemia 11.3% | RPMI-8226 leukemia 65.8% | OVCAR-8 ovarian 67.1% | OVCAR-5 ovarian 73.2% | OVCAR-4 ovarian 82.8% | SK-OV-3 ovarian 57.6% | IGROV1 ovarian 49.4% | OVCAR-3 ovarian 16.7% | HS 578T breast 32.9% | NCI/ADR-RES ovarian 50.5%

N#Cc1ccc(O)c(C2=NCC(Cc3ccccc3)O2)c1 (centres undefined)
inactive: SR leukemia 60.8% | RPMI-8226 leukemia 55.3% | OVCAR-8 ovarian 37% | OVCAR-5 ovarian 79.7% | OVCAR-4 ovarian 22.3% | SK-OV-3 ovarian 50.9% | IGROV1 ovarian 43.2% | OVCAR-3 ovarian 16.1% | HS 578T breast 90.7%

Nc1ncnc2c1N=C(c1ccc3c(c1)OCO3)CC(c1cccc(Nc3ccnc4cc(C(F)(F)F)ccc34)c1)N2 (centres undefined)
inactive: SR leukemia 23.3% | OVCAR-8 ovarian 67.7% | OVCAR-5 ovarian 108% | OVCAR-4 ovarian 89.2% | SK-OV-3 ovarian 80.2% | IGROV1 ovarian 84.2% | OVCAR-3 ovarian 95.1% | HS 578T breast 85.8%
active: RPMI-8226 leukemia 5.05%

CS(=O)(=O)Nc1cc(-c2ccc3ncc(C#N)c(Nc4ccc(F)c(Cl)c4)c3c2)cnc1Cl
active: SR leukemia -0.801% | RPMI-8226 leukemia -38.5% | OVCAR-8 ovarian 4.09% | OVCAR-5 ovarian 6.33% | OVCAR-4 ovarian -6.46% | SK-OV-3 ovarian -25.7% | IGROV1 ovarian -16.4% | OVCAR-3 ovarian -19.3% | HS 578T breast -17.7%
inactive: NCI/ADR-RES ovarian 21.9%

CC(C)N1C(=O)/C(=c2\sc3n(c2=O)C2C(NN=3)N(C)C(=O)N2C)c2ccccc21 (centres undefined)
inactive: SR leukemia 23.3% | RPMI-8226 leukemia 94.5% | OVCAR-8 ovarian 79.6% | OVCAR-5 ovarian 84.6% | OVCAR-4 ovarian 85% | SK-OV-3 ovarian 76.3% | IGROV1 ovarian 53.2% | OVCAR-3 ovarian 20.7% | HS 578T breast 41.7% | NCI/ADR-RES ovarian 51.5%

O=C1Nc2ccccc2C1(c1c[nH]c2ccccc12)c1c[nH]c2ccccc12
inactive: SR leukemia 77.1% | RPMI-8226 leukemia 77.5% | OVCAR-5 ovarian 65.4% | SK-OV-3 ovarian 72.8%
active: OVCAR-8 ovarian -9.32% | OVCAR-4 ovarian -25.2% | IGROV1 ovarian 8.3% | OVCAR-3 ovarian -47.2% | HS 578T breast -17.9%

CN(CCC(=O)c1ccccc1)CCC(=O)c1ccccc1
inactive: SR leukemia 49.9% | RPMI-8226 leukemia 50.8% | OVCAR-8 ovarian 93.2% | OVCAR-5 ovarian 95.5% | OVCAR-4 ovarian 103% | SK-OV-3 ovarian 99.8% | IGROV1 ovarian 95.3% | OVCAR-3 ovarian 113% | HS 578T breast 100%

COc1ccc(-c2nc(-c3cn(C)c4ncccc34)cs2)cc1
inactive: SR leukemia 12.2% [100 µM] | OVCAR-8 ovarian 11.5% [100 µM] | OVCAR-5 ovarian 28% [100 µM] | IGROV1 ovarian 17.9% [100 µM] | OVCAR-3 ovarian 17.9% [100 µM] | HS 578T breast 38.8% [100 µM]
active: RPMI-8226 leukemia -28.1% [100 µM] | OVCAR-4 ovarian 1.57% [100 µM] | SK-OV-3 ovarian -3.58% [100 µM]

COc1ccc(C2CC(c3cc(OC)c(OC)c(OC)c3)=NO2)cc1OCCCCOc1cc2c(cc1OC)C(=O)N1CCC[C@H]1C=N2 (some centres undefined)
active: SR leukemia -18.1% | IGROV1 ovarian -21.5% | OVCAR-3 ovarian 0.847% | HS 578T breast 0.334%
inactive: RPMI-8226 leukemia 17.1% | OVCAR-8 ovarian 26.1% | OVCAR-5 ovarian 17.9% | OVCAR-4 ovarian 13.8% | SK-OV-3 ovarian 22% | NCI/ADR-RES ovarian 19.8%

CS(=O)(=O)c1nnc(-c2ccccc2)s1
inactive: SR leukemia 40.3% | RPMI-8226 leukemia 99.5% | OVCAR-8 ovarian 97.4% | OVCAR-5 ovarian 99.3% | OVCAR-4 ovarian 99.5% | SK-OV-3 ovarian 98.8% | IGROV1 ovarian 103% | OVCAR-3 ovarian 99.3% | HS 578T breast 108%

COc1cc(/C=C/C(=O)c2ccc(-n3cc(CN4CCN(c5cc6c(cc5F)c(=O)c(C(=O)O)cn6C5CC5)CC4)nn3)cc2)ccc1O
inactive: SR leukemia 14.1% | OVCAR-8 ovarian 42.7% | OVCAR-5 ovarian 84.7% | OVCAR-4 ovarian 62.9% | SK-OV-3 ovarian 72.3% | IGROV1 ovarian 51.8% | OVCAR-3 ovarian 57.3% | HS 578T breast 73.7% | NCI/ADR-RES ovarian 94.2%
active: RPMI-8226 leukemia -14.6%

Cc1ccc(S(=O)(=O)N2CCC(=O)c3ccccc32)cc1
inactive: SR leukemia 39.1% | RPMI-8226 leukemia 106% | OVCAR-8 ovarian 103% | OVCAR-5 ovarian 91% | OVCAR-4 ovarian 99.3% | SK-OV-3 ovarian 62.2% | IGROV1 ovarian 85.2% | OVCAR-3 ovarian 63.4% | HS 578T breast 71.7%

CCCCCCCC/C=C\CCCCCCCCOc1ccc(CC(=O)NCC[N+]2(C)CCOCC2)cc1
inactive: SR leukemia 71.7% | RPMI-8226 leukemia 66.6% | OVCAR-8 ovarian 73% | OVCAR-5 ovarian 29.5% | OVCAR-4 ovarian 97.3% | SK-OV-3 ovarian 98.8% | OVCAR-3 ovarian 98.1% | HS 578T breast 72.5% | NCI/ADR-RES ovarian 104%
active: IGROV1 ovarian 5.35%

C[C@H](C(=O)N(CCc1ccc(Cl)c(Cl)c1)Cc1cncs1)[C@@H]1CC[C@H](C[C@H](C)n2cc(CN3CCC(c4ccc(Cl)cc4)CC3)nn2)O1
inactive: RPMI-8226 leukemia 91.7% | OVCAR-8 ovarian 91% | OVCAR-5 ovarian 97% | OVCAR-4 ovarian 92.6% | SK-OV-3 ovarian 103% | IGROV1 ovarian 101% | OVCAR-3 ovarian 105% | HS 578T breast 98.7%
active: SR leukemia -44.7%

— PubChem BioAssay (NCI)
